Source: PubChem BioAssay (National Center for Advancing Translational Sciences (NCATS))
Mm-Cpn inhibitor = inhibitors of Methanococcus maripaludis chaperonin TRiC (MmCpn) | purified Mm-Cpn ATPase, ADP Transcreener TR-FRET | Potency, µM (top dose mostly 76.9 µM), inactives show at the highest dose activity, negative = inhibition, actives largely listed as inhibitors | 330,000 compounds, 0.031% hits | AID 504842; further: potency means the concentration at half of the fitted maximal effect; nearly all actives have a fitted effect of over 80% in size
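TR-FRET (320 nm excitation; 590 and 665 nm emission) reports ADP made from 10 uM ATP by 25 nM enzyme; compounds were preincubated 10 min, reaction run 30 min, both at 37°C.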
VDR inhibitor = blocks the human vitamin D receptor | P11473 | VDR-SRC2-3 peptide fluorescence polarization, 2 h | Potency, µM, without a hit: max response, negative = inhibition, most hits filed as inhibitors | 400,000 compounds, 0.93% hits; further: potency means the concentration at half of the fitted maximal effect
Target sequence (P11473 whole entry, looked up): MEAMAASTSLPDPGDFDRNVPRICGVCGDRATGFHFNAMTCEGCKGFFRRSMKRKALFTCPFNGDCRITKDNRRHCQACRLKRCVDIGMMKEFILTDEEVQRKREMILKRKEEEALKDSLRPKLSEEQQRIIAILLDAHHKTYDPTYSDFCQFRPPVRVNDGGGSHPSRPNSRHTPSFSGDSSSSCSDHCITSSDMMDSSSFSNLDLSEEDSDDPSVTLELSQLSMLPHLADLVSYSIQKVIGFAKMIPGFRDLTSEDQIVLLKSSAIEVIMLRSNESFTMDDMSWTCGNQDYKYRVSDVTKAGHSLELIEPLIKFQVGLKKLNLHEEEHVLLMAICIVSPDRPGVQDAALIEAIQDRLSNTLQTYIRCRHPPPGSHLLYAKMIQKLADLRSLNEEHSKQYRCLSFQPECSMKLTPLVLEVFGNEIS
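Fluorescence polarization assay of small-molecule disruption of VDR binding to coregulator peptide SRC2-3. Compounds and controls pin-transferred, then read after 2 h incubation at ambient room temperature.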
G9a inh = blocks human histone lysine methyltransferase G9a. Potency, µM (top dose mostly 102 µM), inactives show top-dose activity, negative = inhibition, most hits filed as inhibitors. 350,000 compounds, 8.8% hits. AID 504332. G9a H3K9 monomethylation, AlphaScreen, 2 h. Q96KQ7; further: potency means the concentration at half of the fitted maximal effect; nearly all actives have a fitted effect of over 75% in size
Target sequence (Q96KQ7 913-1193 limits assumed): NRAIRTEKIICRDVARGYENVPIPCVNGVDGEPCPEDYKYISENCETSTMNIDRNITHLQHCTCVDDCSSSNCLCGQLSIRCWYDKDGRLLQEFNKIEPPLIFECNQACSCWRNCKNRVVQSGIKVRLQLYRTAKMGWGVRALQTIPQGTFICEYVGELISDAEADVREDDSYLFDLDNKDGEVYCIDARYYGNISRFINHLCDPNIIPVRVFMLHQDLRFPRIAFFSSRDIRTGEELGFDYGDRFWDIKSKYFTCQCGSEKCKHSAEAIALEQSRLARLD
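AlphaScreen read-out: biotin-H3K9 peptide (500 nM) methylation by 20 nM enzyme with 20 uM SAM, 2 h at room temperature after 15 min compound preincubation; anti-monomethyl H3K9 antibody plus donor/acceptor beads, 10 min dark.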
Sfp inh = inhibitors of Bacillus subtilis Sfp phosphopantetheinyl transferase; Potency, µM, for inactives: largest response in the series, negative = inhibition, actives largely listed as inhibitors; 310,000 compounds, 3.5% hits; Q9F4F7; Biochemical Sfp PPTase activity, qHTS;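 further: the enzyme is Sfp with the accession as filed and its product quenches rhodamine fluorescence; potency means the concentration at half of the fitted maximal effect; 0% = enzyme reaction without inhibitor and -100% = no enzyme wells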
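Buffer: 50 mM Hepes-Na pH 7.6, 10 mM MgCl2, 0.01% Nonidet P-40, 0.01% BSA. Enzyme 15 nM, pre-exposed to compound 15 min; substrates then added and fluorescence change tracked over 30 min.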
CCT modulator = cytosolic chaperonin activity modulation; purified chaperonin ATPase assay, HTRF ADP detection, 30 min; activity change, % (no concentration beside the values), hits read low; 360,000 compounds, 0.3% hits; in the data active means activity change below about -30%
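We incubate TRiC, 40 or 20 nM final, with library compounds at 76 uM and 10 uM ATP for 30 min at 37 °C. ADP formed is detected with Transcreener HTRF reagents after 30 min at room temperature.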
PLK1 PBD block = PLK1 (human) polo-box domain binding inhibition; Potency, µM, for the others: max response, negative = inhibition, hits mostly inhibitors; P53350; 360,000 compounds, 2.8% hits; Plk1 PBD binding of FITC phosphopeptide, fluorescence polarization; further: potency means the concentration at half of the fitted maximal effect; series mostly up to about 57 µM; nearly all actives have a fitted effect of over 65% in size
* = called active by the depositor; ? = inconclusive; · = no result given; ! = repeats disagree; [ ] = dose if it differs, or a comment. The list is not random: actives were taken first. Their share in the collection is about 10%. Unless noted, the call rests on the fitted dose curve; in most records, active means well fitted curve in the direction sought with a large enough effect; inconclusive means small, poorly fitted or top-dose-only effect, or another doubt; inactive means no such curve, though single readings can be large; an effect the other way counts as inactive or inconclusive. Unless noted, on the % scale 0 is the no-effect control and ±100 the full control effect.

SMILES	Mm-Cpn inhibitor	VDR inhibitor	G9a inh	Sfp inh	CCT modulator	PLK1 PBD block
O=C(NCc1ccco1)c1cc2c(s1)CSC2	-0.4%	?	?	-78.0%	-1.2	13.4µM*
Cc1ccc(NC(=O)C2CCCN(S(=O)(=O)c3c(C)nn(C)c3C)C2)c(C)c1 (stereo not drawn)	·	-8.0%	9.3%[59 µM]	·	·	·
S=c1[nH]c(-c2ccccc2)cn1/N=C/c1cccnc1	-2.6%	-15.3%	2.51µM*	44.7µM*	1.3	-7.6%
Cc1nn(C)c(C)c1S(=O)(=O)N1CCCC(C(=O)N2CCN(c3ccc(Cl)cc3)CC2)C1 (stereo not drawn)	-0.8%	-17.7%	?	12.1%	0.4	3.36µM*
Cc1ccc(C2=NN(CC(=O)NC(C)c3ccccc3)C(=O)CC2)cc1 (stereo not drawn)	·	9.7%	-9.2%[59 µM]	·	·	·
Nc1nc(SCC(=O)NCCCN2CCOCC2)nc2sc3c(c12)CCC3	1.9%	-5.7%	?	28.2µM*	0.7	?
CCOc1ccc2nc(NC(=O)C34CC5CC(CC(NC(C)=O)(C5)C3)C4)sc2c1	-5.0%	-1.3%	15.8µM*	14.4%	-2.5	-4.1%
CC(=O)Nc1ccc2c(c1)C(C)(C)C(C)N2C (stereo not drawn)	-10.8%	44.7µM*	17.8µM*	-1.1%	-0.6	-1.4%
CCS(=O)(=O)Nc1ccc(C2=NN(C(=O)c3ccco3)C(c3cccs3)C2)cc1 (stereo not drawn)	-2.4%	-5.7%	-4.3%	-2.9%	-1.7	-3.2%
O=C(Nc1ccccc1OCc1cc(=O)n2ccccc2n1)c1ccccc1F	·	7.5%	-4.8%[59 µM]	·	·	·
COc1ccc(C)cc1NC(=O)CC1NCCNC1=O (stereo not drawn)	·	20.2%	10.9%[59 µM]	·	·	·
CCC(c1nnnn1Cc1ccc2c(c1)OCO2)N1CCN(c2ccc(OC)cc2)CC1 (stereo not drawn)	1.4%	12.2%	39.8µM*	0.5%	0.3	-3.5%
CCOC(=O)c1sc(=S)n(-c2ccc(F)c(F)c2)c1N	-0.2%	89.1µM*	?	22.4µM*	-3.9	23.8µM*
O=C(c1cccs1)N(Cc1ccco1)Cc1cc2ccccc2[nH]c1=O	1.5%	-23.7%	?	-14.8%	-0.1	26.7µM*
COc1ccc(-n2c(=O)c3ccc(C(=O)NCc4ccc(C)cc4)cc3n(CC(=O)Nc3cccc(F)c3)c2=O)cc1	·	-3.9%	2.4%[59 µM]	·	·	·
CCOC(=O)c1sc(=S)n(C)c1C	-1.1%	9.8%	13.1%	-1.7%	1.4	-8.5%
N#CCCN(C(=O)CSc1ccc2c(c1)OCCO2)c1ccccc1	-1.1%	-23.3%	6.1%[2.33 µM]	-10.6%	-1.2	18.9µM*
COc1ccc(C[C@@](C)(N)C(=O)O)cc1OC	·	-1.2%	39.2%[21.5 µM]	-21.6%	·	·
Cc1ccc(C(C)C)c(OCC(=O)NN=C(CCl)CCl)c1	-1.5%	·	·	50.1µM*	·	·
CCOc1ccc(-c2ccc(NS(=O)(=O)c3ccc(C)cc3)cc2)nn1	·	13.6%	0.8%[59 µM]	·	·	·
COc1ccc(-n2cc(-c3ccccc3)[nH]c2=S)cc1	?	-1.8%	1.58µM*	-26.2%	4.0	-10.7%
COc1cc(Sc2ccc(C)cc2)c(OC)cc1N	-0.3%	-14.0%	3.55µM*	-23.1%	-3.6	?
O=C(CC1Nc2ccccc2NC1=O)Nc1ccc2c(c1)OCO2 (stereo not drawn)	-6.4%	-17.7%	12.6µM*	-13.1%	0.6	?
CCN(Cc1ccccc1)C(=O)CN1C(=O)COc2ccc(S(=O)(=O)N(CC)CC)cc21	·	-7.7%	0.2%[59 µM]	·	·	·
Cc1c(C=O)c2ccccn2c1C(=O)c1ccccc1	-1.5%	-2.0%	29.8%[59 µM]	8.1%	1.1	-2.3%
SMILES	Mm-Cpn inhibitor	VDR inhibitor	G9a inh	Sfp inh	CCT modulator	PLK1 PBD block
Nn1c(Cc2ccccc2)n[nH]c1=S	1.2%	22.5%	·	8.8%	1.0	0.1%
CN(C)c1ccc(N=Cc2nc(-c3ccccc3)oc2O)cc1	-2.0%	-4.8%	-11.5%[0.0925 µM]	-2.4%	-1.9	13.4µM*
CCOC(=O)c1c(-c2ccc(F)cc2)csc1NC(=O)C1CC=CCC1C(=O)O (stereo not drawn)	-4.2%	?	15.8µM*	39.8µM*	1.1	23.8µM*
COC(=O)N[C@H](c1ccccc1)C(C(C)=O)C(=O)OC (stereo partly drawn)	·	0.3%	·	-0.9%	·	·
O=c1c(-c2ccc(Cl)cc2)[n+]([O-])c2ccccc2n1O	0.6%	7.2%	11.2µM*	-18.7%	1.5	-8.4%
COc1ccc(S(=O)(=O)/N=C2/NC(=O)/C(=C\c3ccco3)S2)cc1	-0.7%	-6.3%	8.91µM*	-21.4%	-1.3	-27.0%
COc1cccc2c1cc1c(=O)n(CC(=O)N3CCN(c4ccc(Cl)cc4)CC3)nc(C)n12	·	4.5%	34.7%[59 µM]	·	·	·
COCCNC(=O)c1sc2ncn(CC(=O)N3CCCCC3)c(=O)c2c1C	0.8%	-23.0%	5.6%[59 µM]	1.9%	-0.4	3.36µM*
O=C(c1ccccc1Br)N(Cc1ccccc1F)C1CCS(=O)(=O)C1 (stereo not drawn)	·	6.1%	-1.4%[59 µM]	·	·	·
COc1cc(/C=C(\C#N)C(=O)Nc2ccc(C)cc2)ccc1OCc1cc(=O)n2nc(C)sc2n1	·	-13.7%	5.1%[59 µM]	·	·	·
OC1=C(O)c2nc3cc(F)ccc3nc21	-3.6%	-6.8%	39.8µM*	39.8µM*	-0.7	21.2µM*
CCCCCOc1ccc(C(=O)Nc2ccc(N3CCOCC3)cc2N2CCOCC2)cc1	1.0%	21.6%	2µM*	·	-1.1	-4.4%
COc1ccccc1CCNC(=O)COc1cccc2c1OC(C)(C)C2	-0.4%	6.5%	9.4%	·	-1.8	4.7%
CC(C)C[C@H](NC(=O)C1CC(=O)N(c2ccc3c(c2)OCO3)C1)C(=O)NC1CCCCC1 (stereo partly drawn)	-0.2%	1.3%	12.5%	10.6%	-1.9	0.6%
COc1ccccc1CCn1c(=O)c(-c2cccc(Cl)c2)nc2cncnc21	·	-16.7%	1.8%[0.501 µM]	-6.6%	·	·
O=C(CC1C(=O)NCCN1Cc1cccc(Oc2ccccc2)c1)NCCCn1cccn1 (stereo not drawn)	4.3%	-9.2%	50.1µM*	11.3%	-16.7	?
CCOc1ccc(NC(=O)CN(C)S(=O)(=O)c2ccc3[nH]c4c(c3c2)CCCC4)cc1	·	-7.9%	10µM*	·	·	·
Cc1ccc([C@@H]2CC=C(C(=O)O)[C@H](c3cccc(Cl)c3)N2S(=O)(=O)c2ccccc2C)cc1	3.4%	?	·	·	-0.7	?
CCOc1ccc(NC(=O)CN2CCN(CC(=O)Nc3ccccc3OC)CC2)cc1	2.9%	2.4%	44.7µM*	0.8%	1.4	5.9%
CCCCn1c2ccc(F)cc2c2nnc(NN)nc21	-7.5%	?	50.1µM*	-1.2%	-2.1	-20.3%
COc1ccc(C2=NN(C(=O)CSc3nnc(-c4ccccc4F)o3)C(c3ccco3)C2)cc1 (stereo not drawn)	-4.5%	-19.4%	44.7µM*	-12.2%	-1.3	-11.9%
CCOc1cccc(OCCNC2CCCC2)c1	1.9%	31.6%	14.1µM*	-21.4%	-1.0	-20.5%
COc1ccccc1NC(=O)c1c(NCc2ccc(OC)c(OC)c2OC)sc2c1CCCC2	·	5.3%	?	·	·	·
CC(C)C(CC(=O)NCc1ccco1)c1ccco1 (stereo not drawn)	-0.3%	-0.8%	39.8µM*	28.2µM*	1.0	-13.2%
